Among all 5,500 compounds or so, about 2,000 (36%) were called active. Inconclusive results (about 18%) are left out. Some of the results follow. A number with no mark means an inactive call. Rule as the data show it: active = normalized growth mostly below about 0.91 (no sharp cut-off); inconclusive = no clear call, values can overlap the other calls; inactive = mostly above about 0.92.
Assay: chemical genetic growth profiling, strain panel (AID 1159580);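 also: tested at 20 µM; growth read once vehicle control cultures reached saturation at 30 °C; 1 = growth at the plate median or of vehicle wells; lower values mean less growth of the strain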
Conditions: growth OD
[1] = S. cerevisiae deletion strains, locus YAL013W, strain DEP1, hits give low values
[2] = S. cerevisiae deletion strains, locus YBR229C, strain ROT2, hits give low values
[3] = S. cerevisiae deletion strains, locus YDL101C, strain DUN1, hits give low values
[4] = S. cerevisiae deletion strains, locus YDR150W, strain NUM1, hits give low values
[5] = S. cerevisiae deletion strains, locus YEL061C, strain CIN8, hits give low values
[6] = S. cerevisiae deletion strains, locus YGR078C, strain PAC10, hits give low values
[7] = S. cerevisiae deletion strains, locus YHR030C, strain SLT2, hits give low values
[8] = S. cerevisiae deletion strains, locus YHR087W, strain rtc3, hits give low values
[9] = S. cerevisiae deletion strains, locus YJL187C, strain SWE1, hits give low values
[10] = S. cerevisiae deletion strains, locus YJR043C, strain POL32, hits give low values
[11] = S. cerevisiae deletion strains, locus YJR075W, strain HOC1, hits give low values
[12] = S. cerevisiae deletion strains, locus YKL190W, strain CNB1, hits give low values
[13] = S. cerevisiae deletion strains, locus YLR039C, strain RIC1, hits give low values
[14] = S. cerevisiae deletion strains, locus YLR058C, strain SHM2 (second series), hits give low values
[15] = S. cerevisiae deletion strains, locus YLR085C, strain ARP6, hits give low values
[16] = S. cerevisiae deletion strains, locus YLR262C, strain YPT6, hits give low values
[17] = S. cerevisiae deletion strains, locus YML094W, strain GIM5, hits give low values
[18] = S. cerevisiae deletion strains, locus YMR219W, strain ESC1, hits give low values
[19] = S. cerevisiae deletion strains, locus YMR263W, strain SAP30, hits give low values
[20] = S. cerevisiae deletion strains, locus YMR307W, strain GAS1, hits give low values
[21] = S. cerevisiae deletion strains, locus YNL128W, strain TEP1, hits give low values
[22] = S. cerevisiae deletion strains, locus YNL153C, strain GIM3, hits give low values
[23] = S. cerevisiae deletion strains, locus YNL298W, strain CLA4 (second series), hits give low values
[24] = S. cerevisiae deletion strains, locus YNL322C, strain KRE1, hits give low values
[25] = S. cerevisiae deletion strains, locus YNR030W, strain Alg12, hits give low values
[26] = S. cerevisiae deletion strains, locus YPL055C, strain LGE1, hits give low values
[27] = S. cerevisiae deletion strains, locus YPL241C, strain CIN2, hits give low values
[28] = S. cerevisiae deletion strains, locus YPR135W, strain CTF4, hits give low values
[29] = S. cerevisiae strains, strain wild type, hits give low values

O=C1c2cccc3c([N+](=O)[O-])ccc(c23)C(=O)N1Cc1ccco1
normalized growth [1]: 0.81 (active)
normalized growth [2]: 0.94
normalized growth (S. cerevisiae deletion strains, locus YCL061C, strain MRC1, hits give low values): 0.896 (active)
normalized growth [3]: 0.873 (active)
normalized growth [4]: 0.763 (active)
normalized growth [5]: 0.909 (active)
normalized growth [6]: 0.879 (active)
normalized growth [7]: 0.321 (active)
normalized growth [8]: 0.974
normalized growth [9]: 0.995
normalized growth [10]: 0.791 (active)
normalized growth [11]: 0.97
normalized growth [12]: 0.934
normalized growth [13]: 0.852
normalized growth [14]: 0.972
normalized growth [15]: 0.341 (active)
normalized growth [16]: 0.815
normalized growth [17]: 0.797 (active)
normalized growth [18]: 0.98
normalized growth [19]: 0.796 (active)
normalized growth [20]: 0.739
normalized growth [21]: 0.958
normalized growth [22]: 0.899 (active)
normalized growth [23]: 0.753 (active)
normalized growth [24]: 0.997
normalized growth [25]: 0.559 (active)
normalized growth [26]: 0.628 (active)
normalized growth [27]: 0.634 (active)
normalized growth [28]: 0.382 (active)
normalized growth [29]: 0.935

O=C1c2cccc3cc([N+](=O)[O-])cc(c23)C(=O)N1CCO
normalized growth [1]: 0.992
normalized growth [2]: 1.02
normalized growth [3]: 0.974
normalized growth [4]: 0.995
normalized growth [5]: 1.01
normalized growth [6]: 0.988
normalized growth [7]: 1.04
normalized growth [8]: 1.02
normalized growth [9]: 0.984
normalized growth [10]: 0.995
normalized growth [11]: 1.02
normalized growth [12]: 1.02
normalized growth [13]: 1.03
normalized growth [14]: 1.01
normalized growth [15]: 0.908
normalized growth [16]: 1.05
normalized growth [17]: 0.976
normalized growth [18]: 1.01
normalized growth [19]: 0.984
normalized growth [21]: 1
normalized growth [22]: 1.02
normalized growth [23]: 0.975
normalized growth [24]: 1.01
normalized growth [25]: 0.985
normalized growth [26]: 0.991
normalized growth [27]: 1.01
normalized growth [28]: 0.89
normalized growth [29]: 1.01

Cc1nc2c([nH]1)c(=O)n(C)c(=O)n2Cc1ccco1
normalized growth [1]: 1.04
normalized growth (S. cerevisiae deletion strains, locus YAL040C, strain CLN3, hits give low values): 1
normalized growth (S. cerevisiae deletion strains, locus YCL061C, strain MRC1 (second series), hits give low values): 1.01
normalized growth [4]: 1
normalized growth (S. cerevisiae deletion strains, locus YDR363W, strain ESC2, hits give low values): 1.03
normalized growth (S. cerevisiae deletion strains, locus YER002W, strain NOP16, hits give low values): 0.998
normalized growth [20]: 1.02
normalized growth (S. cerevisiae deletion strains, locus YNL175C, strain NOP13, hits give low values): 1.01
normalized growth (S. cerevisiae deletion strains, locus YNL197C, strain WHI3, hits give low values): 1.01
normalized growth (S. cerevisiae deletion strains, locus YNL224C, strain SQS1, hits give low values): 0.995
normalized growth [24]: 1.02
normalized growth (S. cerevisiae deletion strains, locus YOR083W, strain WHI5 (second series), hits give low values): 1.05
normalized growth [26]: 1.01

CC1/C(=N\O)C[C@@H]2C[C@H]1C2(C)C (stereo not given in full)
normalized growth [1]: 1.01
normalized growth (S. cerevisiae deletion strains, locus YBR021W, strain FUR4, hits give low values): 1.01
normalized growth [2]: 1.01
normalized growth (S. cerevisiae deletion strains, locus YCL029C, strain bik1, hits give low values): 0.994
normalized growth (S. cerevisiae deletion strains, locus YDL035C, strain GPR1, hits give low values): 0.993
normalized growth (S. cerevisiae deletion strains, locus YDL074C, strain BRE1, hits give low values): 1.04
normalized growth [3]: 1.02
normalized growth (S. cerevisiae deletion strains, locus YDL134C, strain PPH21, hits give low values): 1.01
normalized growth (S. cerevisiae deletion strains, locus YDL185W, strain tfp1, hits give low values): 1.02
normalized growth (S. cerevisiae deletion strains, locus YDL192W, strain arf1, hits give low values): 1.03
normalized growth (S. cerevisiae deletion strains, locus YDR101C, strain arx1, hits give low values): 0.981
normalized growth (S. cerevisiae deletion strains, locus YDR162C, strain NBP2, hits give low values): 1.02
normalized growth (S. cerevisiae deletion strains, locus YDR318W, strain mcm21, hits give low values): 1.04
normalized growth (S. cerevisiae deletion strains, locus YDR388W, hits give low values): 1.02
normalized growth (S. cerevisiae deletion strains, locus YDR502C, strain sam2, hits give low values): 1.02
normalized growth (S. cerevisiae deletion strains, locus YER110C, hits give low values): 1.01
normalized growth (S. cerevisiae deletion strains, locus YER155C, strain BEM2, hits give low values): 1.01
normalized growth (S. cerevisiae deletion strains, locus YER167W, strain BCK2, hits give low values): 1.01
normalized growth (S. cerevisiae deletion strains, locus YGL078C, strain dbp3, hits give low values): 1.02
normalized growth (S. cerevisiae deletion strains, locus YGL086W, strain mad1, hits give low values): 0.999
normalized growth (S. cerevisiae deletion strains, locus YGL248W, strain PDE1, hits give low values): 1.03
normalized growth [6]: 1.03
normalized growth (S. cerevisiae deletion strains, locus YGR135W, strain pre9, hits give low values): 1.04
normalized growth (S. cerevisiae deletion strains, locus YGR252W, strain gcn5, hits give low values): 1.01
normalized growth [7]: 1.03
normalized growth (S. cerevisiae deletion strains, locus YHR079C, strain IRE1 (second series), hits give low values): 1.03
normalized growth (S. cerevisiae deletion strains, locus YHR079C, strain IRE1, hits give low values): 1.04
normalized growth (S. cerevisiae deletion strains, locus YHR094C, strain hxt1, hits give low values): 1.01
normalized growth (S. cerevisiae deletion strains, locus YHR129C, strain ARP1, hits give low values): 1.01
normalized growth (S. cerevisiae deletion strains, locus YHR200W, strain rpn10, hits give low values): 1.03
normalized growth (S. cerevisiae deletion strains, locus YIL066C, strain RNR3, hits give low values): 1.01
normalized growth (S. cerevisiae deletion strains, locus YIL073C, strain SPO22, hits give low values): 1.05
normalized growth (S. cerevisiae deletion strains, locus YIL125W, strain kgd1, hits give low values): 1.02
normalized growth (S. cerevisiae deletion strains, locus YIR030C, strain dcg1, hits give low values): 1.02
normalized growth (S. cerevisiae deletion strains, locus YJL095W, strain BCK1, hits give low values): 1.04
normalized growth (S. cerevisiae deletion strains, locus YJL134W, strain LCB3, hits give low values): 1.02
normalized growth (S. cerevisiae deletion strains, locus YJL168C, strain set2, hits give low values): 1.01
normalized growth (S. cerevisiae deletion strains, locus YJL187C, strain SWE1 (second series), hits give low values): 1.03
normalized growth [10]: 0.994
normalized growth (S. cerevisiae deletion strains, locus YJR066W, strain TOR1, hits give low values): 0.95
normalized growth [11]: 1.03
normalized growth (S. cerevisiae deletion strains, locus YKL009W, strain mrt4, hits give low values): 0.995
normalized growth (S. cerevisiae deletion strains, locus YKL068W, hits give low values): 1.02
normalized growth (S. cerevisiae deletion strains, locus YKL085W, strain MDH1 (second series), hits give low values): 1.02
normalized growth (S. cerevisiae deletion strains, locus YKL085W, strain MDH1, hits give low values): 1.02
normalized growth [12]: 1.01
normalized growth (S. cerevisiae deletion strains, locus YKR001C, strain vps1, hits give low values): 1.05
normalized growth [13]: 1.09
normalized growth (S. cerevisiae deletion strains, locus YLR058C, strain SHM2, hits give low values): 1.02
normalized growth (S. cerevisiae deletion strains, locus YLR102C, strain apc9, hits give low values): 1.05
normalized growth (S. cerevisiae deletion strains, locus YLR113W, strain HOG1, hits give low values): 1.05
normalized growth [16]: 1.1
normalized growth (S. cerevisiae deletion strains, locus YLR268W, strain sec22, hits give low values): 1.02
normalized growth (S. cerevisiae deletion strains, locus YLR371W, strain rom2, hits give low values): 1.04
normalized growth (S. cerevisiae deletion strains, locus YLR418C, strain cdc73, hits give low values): 1.06
normalized growth (S. cerevisiae deletion strains, locus YML016C, strain PPZ1, hits give low values): 1.02
normalized growth (S. cerevisiae deletion strains, locus YML032C, strain rad52, hits give low values): 1.02
normalized growth (S. cerevisiae deletion strains, locus YML124C, strain tub3, hits give low values): 1.01
normalized growth (S. cerevisiae deletion strains, locus YMR078C, strain ctf18, hits give low values): 1.03
normalized growth (S. cerevisiae deletion strains, locus YMR223W, strain ubp8, hits give low values): 1.02
normalized growth [20]: 1.06
normalized growth (S. cerevisiae deletion strains, locus YNL067W, strain RPL9B, hits give low values): 1.02
normalized growth (S. cerevisiae deletion strains, locus YNL183C, strain NPR1, hits give low values): 0.951
normalized growth (S. cerevisiae deletion strains, locus YNL233W, strain BNI4, hits give low values): 1.03
normalized growth (S. cerevisiae deletion strains, locus YNL250W, strain rad50, hits give low values): 1.05
normalized growth (S. cerevisiae deletion strains, locus YNL271C, strain bni1, hits give low values): 1.02
normalized growth (S. cerevisiae deletion strains, locus YNL298W, strain CLA4, hits give low values): 1.02
normalized growth (S. cerevisiae deletion strains, locus YNL307C, strain MCK1, hits give low values): 1.01
normalized growth (S. cerevisiae deletion strains, locus YNR052C, strain pop2, hits give low values): 1.03
normalized growth (S. cerevisiae deletion strains, locus YOL012C, strain htz1): 1.25
normalized growth (S. cerevisiae deletion strains, locus YOL147C, strain pex11, hits give low values): 1.01
normalized growth (S. cerevisiae deletion strains, locus YOR061W, strain CKA2, hits give low values): 1.02
normalized growth (S. cerevisiae deletion strains, locus YOR069W, strain VPS5, hits give low values): 1.01
normalized growth (S. cerevisiae deletion strains, locus YOR136W, strain idh2, hits give low values): 1
normalized growth (S. cerevisiae deletion strains, locus YOR144C, strain elg1, hits give low values): 1.01
normalized growth (S. cerevisiae deletion strains, locus YOR184W, strain ser1, hits give low values): 0.926
normalized growth (S. cerevisiae deletion strains, locus YOR231W, strain MKK1, hits give low values): 1.02
normalized growth (S. cerevisiae deletion strains, locus YOR316C, strain cot1, hits give low values): 1.03
normalized growth (S. cerevisiae deletion strains, locus YPL256C, strain CLN2, hits give low values): 1.05
normalized growth (S. cerevisiae deletion strains, locus YPR119W, strain clb2, hits give low values): 1.03
normalized growth (S. cerevisiae deletion strains, locus YPR141C, strain kar3, hits give low values): 1.02
normalized growth (S. cerevisiae deletion strains, locus YPR163C, strain tif3, hits give low values): 1.03
normalized growth (S. cerevisiae deletion strains, locus YPR167C, strain met16, hits give low values): 1.03
normalized growth (S. cerevisiae deletion strains, strain wtn01, hits give low values): 0.995

Source: PubChem BioAssay AID1159580 (chemical genetic matrix, 2015)
